Measurements: ChEMBL document CHEMBL3433997, “St. Jude Leishmania screening dataset” (2016)

Tests used:
Assay type in all cases: functional
[1] = target: Solute carrier family 2, facilitated glucose transporter member 1 (Homo sapiens) (UniProt P11166); test: ST_JUDE_LEISH: Cytotoxicity at 2uM final concentration against transgenic Leishmania Mexicana promastigotes LmGLUT1 that are glucose transport deficient and complemented with the human glucose transporter GLUT1. Activity is measured by DNA content using SYBR green in vitro
Solute carrier family 2, facilitated glucose transporter member 1 (Homo sapiens), sequence (P11166 whole entry): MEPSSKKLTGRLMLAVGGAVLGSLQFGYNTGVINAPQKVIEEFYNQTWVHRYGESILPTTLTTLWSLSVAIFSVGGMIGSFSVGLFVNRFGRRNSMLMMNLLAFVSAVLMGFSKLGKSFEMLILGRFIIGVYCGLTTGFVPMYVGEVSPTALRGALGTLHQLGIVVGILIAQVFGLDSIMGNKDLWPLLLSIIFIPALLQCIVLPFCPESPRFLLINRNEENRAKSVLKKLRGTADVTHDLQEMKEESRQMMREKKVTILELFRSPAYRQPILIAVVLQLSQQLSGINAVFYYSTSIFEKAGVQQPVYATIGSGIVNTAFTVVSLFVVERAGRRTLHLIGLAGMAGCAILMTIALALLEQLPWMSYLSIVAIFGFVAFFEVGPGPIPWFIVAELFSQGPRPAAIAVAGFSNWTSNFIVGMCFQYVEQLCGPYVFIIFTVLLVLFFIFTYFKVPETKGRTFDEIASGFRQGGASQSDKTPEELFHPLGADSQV

[2] = target: Hexose transporter 1 (Plasmodium falciparum) (UniProt O97467); test: ST_JUDE_LEISH: Cytotoxicity at 2uM final concentration against transgenic Leishmania Mexicana promastigotes LmPfHT that are glucose transport deficient and complemented with the Plasmodium falciparum hexose transporter. Activity is measured by DNA content using SYBR green in vitro
[3] = target: Glucose transporter (Leishmania mexicana) (UniProt O61059); test: ST_JUDE_LEISH: Cytotoxicity at 2uM final concentration against transgenic Leishmania Mexicana promastigotes LmGT2 that are glucose transport deficient and complemented with the L. Mexicana glucose transporter 2. Activity is measured by DNA content using SYBR green in vitro

| SMILES | inhibition [1] | inhibition [2] | inhibition [3] |
| --- | --- | --- | --- |
| COc1cc(C=C(C2=NC(=O)CS2)c2nc3cccnc3n2C)ccc1O | 5.2% | 5.56% | 4.82% |
| COc1cc(NC(=O)CCCCCCCCN2CCN(C)CC2)c2ncccc2c1 | 1.29% | -0.26% | 0.86% |
| FC(F)(F)c1ccc2c(NCCCNc3ccnc4cc(C(F)(F)F)ccc34)ccnc2c1 | -2.25% | 3.22% | -4.41% |
| COc1cc2c(cc1NS(=O)(=O)c1ccc(OCc3ccc(Br)cc3)cc1)CCN(C1CCC1)CC2 | 0.64% | -0.8% | -0.51% |
| CCCOc1ccccc1C(=O)Nc1nonc1-c1ccc(OCC)c(OCC)c1 | 0.74% | 0.51% | 0.93% |
| O=C(Cc1cccc2ccccc12)N1CCc2cc3nccc(N4CCN5CCC[C@H]5C4)c3cc21 | 8.63% | 7.78% | 10% |
| CCCCCCCCCc1c(C)[nH]c2ccccc2c1=O | -1.28% | 2.65% | 2.28% |
| O=S(=O)(c1cc(Cl)ccc1Cl)N1CCCCC(c2ccc(C(F)(F)F)cc2)=N1 | 0.47% | 2.66% | 5.01% |
| CN1CCN(c2ccnc3ccc(NC(=O)Nc4ccc(-c5ccccc5)cc4)cc23)CC1 | 3.26% | 2.25% | 2.96% |
| COc1c(F)ccc2ncc(Cl)c(CCN3CCC(NCc4ccc5c(n4)NC(=O)CS5)CC3)c12 | 6.45% | 6.77% | -2.91% |
| O=C(NC1CCN(CCCc2ccccc2)CC1)c1ccc(-c2cccc(C(F)(F)F)c2)s1 | 1.95% | 1.23% | 3.77% |
| COc1cccc(CN2Cc3ccccc3OC3(CCN(Cc4c[nH]c5cnccc45)CC3)C2)c1 | -0.87% | -0.52% | 0.59% |
| COc1ccc(C(=O)Cn2nc(-c3ccc(Cl)cc3)ccc2=O)c(OC)c1 | 1.41% | 1.16% | 0.37% |
| Cc1ccc(CNc2cc(C(F)(F)F)nc(-c3ccc(S(C)(=O)=O)cc3)n2)cc1 | 9.86% | 11.2% | 9.59% |
| CN(c1ccc(NC(=O)c2cccc(F)c2)cc1)C1CCCN(Cc2cccc(O)c2)C1 (centres undefined) | -0.85% | -2.67% | -0.73% |
| CCCC[C@H](NC(=O)OC(C)(C)C)C(=O)Nc1ccc(Cc2ccc(NC(=O)[C@H](CCCC)NC(=O)OC(C)(C)C)cc2)cc1 | 4.27% | 4.02% | 4.58% |
| CC(CN1CCN(C)CC1)C(=O)Nc1ccc(-c2ccc(-c3nc4ccccc4[nH]3)cc2)cc1 (centres undefined) | 0.19% | 3.04% | 1.16% |
| CC(C)(C)c1ccc(C(=O)Nc2ccc(NC(=O)c3ccc([N+](=O)[O-])o3)cc2)cc1 | 3.39% | 4.22% | 1.76% |
| N#Cc1ccc(/C=C/C(=O)NCCCCCN2CCCN(C(=O)Nc3ccc(Cl)c(C(F)(F)F)c3)CC2)cc1 | 1.18% | 1.14% | 1.57% |
| COc1ccc(NC(=O)[C@H](CC(C)C)Nc2ccnc(Nc3ccccc3)n2)cc1 | 0.79% | 2.71% | -0.96% |
| CCc1cccc(NC(=O)/C=C/c2ccc3c(c2)CN(C)CC3)c1 | 4.53% | 2.31% | 10.2% |
| COc1ccccc1N1CCN(c2cccc3c2nc(-c2cncc(C#N)c2)n3CCNCc2ccccc2)CC1 | 9.96% | 7.58% | 6.47% |
| C=C[C@]1(C)C[C@@H](OC(=O)c2cncn(COC)c2=O)[C@]2(C)[C@H](C)CC[C@]3(CCC(=O)[C@H]32)[C@@H](C)[C@@H]1O | -0.03% | -0.92% | 0.15% |
| COc1ccc(Cc2cnc3nc(N)nc(N)c3c2C)cc1 | 39.5% | 49.3% | 41.3% |

| SMILES | inhibition [1] | inhibition [2] | inhibition [3] |
| --- | --- | --- | --- |
| CCCc1cccc(OC)c1OCCCON1C(N)=NC(N)=NC1(C)C | -2.03% | -0.29% | 0.81% |
| Cc1cccc2nc(-c3ccc(-c4ccc(CNCc5ccccc5)cc4)s3)[nH]c12 | 8.05% | 4.44% | 3.06% |
| COc1ccc2ncc(C#N)c(CCN3C[C@H](CNCc4ccccc4)[C@H](O)C3)c2n1 | 3.18% | 3.76% | 2.91% |
| CN(c1ccc2c(c1)nc(NCc1ccc(F)cc1)n2C)c1ccnc(Nc2ccc(CS(C)(=O)=O)cc2)n1 | -0.61% | -0.52% | -1.02% |
| CN1CCN(CCNc2c3ccccc3nc3ccc4ccccc4c23)CC1 | 18.8% | 17% | 12.5% |
| Cc1c(NC(=O)COc2ccc(Cl)cc2C(=O)c2cc(F)cc(C(F)(F)F)c2)ccc2ncsc12 | 9.85% | 9.17% | 7.93% |
| CN=C(N)c1ccc(NC(=O)C=Cc2ccc(C(=O)Nc3ccc(C(N)=NC)cc3)cc2)cc1 | 9.91% | 15.9% | 4.6% |
| OC(CNCc1ccccc1OCc1ccccc1)c1cc(C(F)(F)F)cc(C(F)(F)F)c1 (centres undefined) | 8.75% | 10.9% | 4.23% |
| CN(C)C(CNC(=O)c1cc(-c2ccncc2)c(-c2ccc(NC(=O)Nc3cccc(Cl)c3)cc2)o1)c1ccccc1 (centres undefined) | 1.5% | 2.82% | 0.81% |
| O=C(Nc1ccc(Cl)cc1)c1ccc(CN2CCCN(Cc3cccc(F)c3)CC2)cc1 | -0.02% | 5.11% | 3.31% |
| O=C(Nc1ccc(F)cc1F)NC1CCN(CCCCCNC(=O)C2CC2c2ccc(Cl)c(Cl)c2)CC1 (centres undefined) | 0.37% | 2.99% | 3.47% |
| NS(=O)(=O)NCCCN1CCN(c2ccccc2)CC1 | 1.95% | 1.37% | 1.5% |
| CCNC(=O)Nc1ccc(-c2cccc(-c3nc4cccc(C)c4[nH]3)c2)cc1 | 5.51% | 5.35% | 3.12% |
| O=C(Cc1ccc([N+](=O)[O-])cc1)N1CCc2cc3nccc(N4CCN5CCC[C@@H]5C4)c3cc21 | 1.21% | 0.39% | 2.97% |
| Nc1nc(N)c2cc(N(Cc3ccccc3)Cc3ccccc3)ccc2n1 | 16.1% | 17.2% | 10.8% |
| Cn1cncc1C(=O)Nc1cccc(-c2ccc(-c3nc4cc(C(F)(F)F)ccc4[nH]3)cc2)c1 | 9.17% | 6.73% | 5.1% |
| COc1ccc2ccccc2c1CON1C(=N)N=C(N)NC1(C)C | 1.59% | 1.46% | 1.5% |
| Cc1ccnc2nc(C(=O)Nc3cc(Cl)ccc3N3CCOCC3)nn12 | 5.13% | 5.74% | 5.36% |
| Cc1noc(C)c1-c1cccc(CNCc2cccc(-c3cccc(-c4nc5cc(F)ccc5[nH]4)c3)c2)c1 | -2.23% | 5% | 0.55% |
| c1ccc(CN2CCCN(c3ccc4c(c3)CCN(Cc3ccc(-c5ncc[nH]5)cc3)CC4)CC2)cc1 | 2.8% | 3.96% | 0.68% |
| O=C(c1ccc([N+](=O)[O-])o1)N1CCC(Cc2ccc(C(F)(F)F)cc2)CC1 | 9.05% | 22.5% | 0.45% |
| N#Cc1cccc(CN2CCCN(Cc3ccc(C(=O)Nc4ccc(Cl)cc4)cc3)CC2)c1 | 4.41% | 5.4% | -0.06% |
| CNC(=O)c1cnc(Nc2ccc3[nH]c(=O)[nH]c3c2)nc1Nc1cccc(OC(C)C)c1 | -0.17% | -0.76% | -0.26% |
| CCOc1c(CNCCCNc2cc(O)c3ccccc3n2)cc(Br)cc1OC | 7.77% | 4.37% | 6.38% |
